This is an account of results in the supplement of paper PMC7156485.

Unmarked numbers belong to inactive results.
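Further: TDF is a line of transformed human dermal fibroblasts of mesenchymal origin.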

This assay deals with HCC1569. Put plainly: H1.0 immunofluorescence intensity relative to DMSO (% of DMSO); higher = stronger H1.0 induction, active = 140 or more. Conditions: concentration: 10 µM; 24 h. In outline: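 H1.0 nuclear intensity or cell number is expressed as percent of the plate control, with the median of replicates taken. HCC1569 and TDF cells were treated with compounds at 10 µM for 24 h at 37 °C, in triplicate, then fixed and immunostained for H1.0 with DAPI as a nuclear stain. HCC1569 values were smoothed to correct for positional effects.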
Turning to `CCN(CC)CCCC(C)Nc1c2ccc(Cl)cc2nc2ccc(OC)cc12` (centres undefined) [Quinacrine], the H1.0 immunofluorescence intensity was 180 (active).
The value for `CCc1c(CC(N)=O)c2cc(OCCCP(=O)(O)O)ccc2n1Cc1ccccc1` was 101; that for `COc1cc(-c2oc3cc(O)cc(O)c3c(=O)c2O)ccc1O` [Isorhamnetine] was 116; that for `CCC(C)N(C)C(=O)c1cc2ccccc2c(-c2ccccc2Cl)n1` (centres undefined) was 84.
`Cc1ccccc1/N=N/c1ccc(NC(=O)c2ccnn2C)c(C)c1`: the H1.0 immunofluorescence intensity is 110.
In the case of `CC(N)(Cc1ccc(O)c(O)c1)C(=O)O` [L-alpha-Methyl DOPA], the H1.0 immunofluorescence intensity is 86.8.
In the case of `Cc1ccccc1C=CC1=NCCN1.O=C(O)C(=O)O` [Metrazoline oxalate], the H1.0 immunofluorescence intensity is 124.
On to `O=C(O)C=CC(=O)O.c1cnc(N2CCN(Cc3ccc4c(c3)OCO4)CC2)nc1` [Piribedil maleate], for which the H1.0 immunofluorescence intensity is 79.7.
Regarding `COc1ccc(Cl)cc1C(=O)NCCc1ccc(S(=O)(=O)NC(=O)NC2CCCCC2)cc1` [Glibenclamide], the H1.0 immunofluorescence intensity is 90.3.
Regarding `COCCc1ccc(OCC(O)CNC(C)C)cc1` (centres undefined) [Metoprolol], the H1.0 immunofluorescence intensity is 104.
Consider `COc1c(O)c2c(=O)cc(OC)c3c4c(OC)cc(=O)c5c(O)c(OC)c6c(c(c1CC(C)(O)C6C(C)=O)c23)c54` (centres undefined) [Hypocrellin A], for which the H1.0 immunofluorescence intensity was 108.
On to `O=C(Nc1cccc(Nc2nccc(Nc3cccc(C(F)(F)F)c3)n2)c1)C1CC1` [Aurora Kinase Inhibitor III], for which the H1.0 immunofluorescence intensity is 247 (active).
The value for `CCn1cc(C(=O)O)c(=O)c2cc(F)c(N3CCNC(C)C3)c(F)c21.Cl` (centres undefined) [Lomefloxacin hydrochloride] was 92.9.
As for `COC1C=COC2(C)Oc3c(C)c(O)c4c(c3C2=O)C(=O)C(=CNN2CCN(C)CC2)C(=C4O)NC(=O)C(C)=CC=CC(C)C(O)C(C)C(O)C(C)C(OC(C)=O)C1C` (centres undefined) [Rifampicin], the H1.0 immunofluorescence intensity was 103.
`Cc1c(Cl)cccc1Nc1ccccc1C(=O)O` [Tolfenamic acid]: the H1.0 immunofluorescence intensity was 95.
`CC(C)=CCCC(C)=CCOc1ccc2ccc(=O)oc2c1` [Auraptene]: the H1.0 immunofluorescence intensity was 97.1.
As to `CCCc1cc(=O)oc2c(C(=O)N3CCCc4ccccc43)c(OC)cc(OC)c12`, the H1.0 immunofluorescence intensity is 159 (active).
In the case of `C#CC1(O)CCC2C3CCC4=CC(=O)CCC4C3CCC21C` (centres undefined) [Norethindrone], the H1.0 immunofluorescence intensity is 109.
To `CCC1(O)CC2CN(CCc3c([nH]c4ccccc34)C(C(=O)OC)(c3cc4c(cc3OC)N(C)C3C(O)(C(=O)OC)C(OC(C)=O)C5(CC)C=CCN6CCC43C65)C2)C1` (centres undefined) [Vinblastine] belongs 164 (active).
On to `Nc1ncnc2n[nH]c(Nc3ccc(F)cc3)c12` [MNK1 Inhibitor], for which the H1.0 immunofluorescence intensity is 140.
In the case of `O=C(Nc1nc2ccccc2n1CCN1CCOCC1)c1cccc([N+](=O)[O-])c1` [IRAK-1/4 Inhibitor], the H1.0 immunofluorescence intensity is 117.
As to `CNCC(O)c1cccc(O)c1.Cl` (centres undefined) [Phenylephrine hydrochloride], the H1.0 immunofluorescence intensity was 94.3.
For the compound `COc1cc2c(cc1OC)C(c1ccccc1)CN(C)CC2.O=C(O)C=CC(=O)O` (centres undefined), the H1.0 immunofluorescence intensity was 92.5.
As for `CC(C(=O)O)c1cccc(Oc2ccccc2)c1` (centres undefined) [Fenoprofen], the H1.0 immunofluorescence intensity was 120.
Regarding `COC(=O)C1C2CC3c4[nH]c5cc(OC)ccc5c4CCN3CC2CC(OC(=O)c2cc(OC)c(OC)c(OC)c2)C1OC` (centres undefined) [Reserpine], the H1.0 immunofluorescence intensity is 101.
`Nc1nc(=O)c2ncn(CCC(CO)CO)c2[nH]1` [Penciclovir]: the H1.0 immunofluorescence intensity is 117.
For `CCOc1ccc2c(c1)C(C)=CC(C)(C)N2` [Ethoxyquin], the H1.0 immunofluorescence intensity was 98.9.
To `Cl.Cl.c1cnc(N2CCN(Cc3ccc4c(c3)OCO4)CC2)nc1` [Piribedil.2HCl] belongs 107; to `CN(C)CCOC(c1ccccc1)c1ccccc1.Cl` [Diphenhydramine hydrochloride], 97.
